# Screening data (PubChem)
# BoNT F protease – BoNT F light chain protease inhibition; Multiplex microsphere protease cleavage assay, flow cytometry; inhibition, % at 10 µM; 360,000 compounds, 0.22% hits; AID 588497; in the data active means inhibition above about 35%, passing the limit was not always enough; inconclusive means no clear call, values can overlap the other calls; further: plate controls were buffer without enzyme for full effect and enzyme alone for no effect
# Bead autofluor – counter-screen for toxin protease inhibitors: compound fluorescence; fluorescence intensity (no concentration beside the values); 360,000 compounds, 3.1% hits; compound autofluorescence counterscreen, microsphere flow cytometry; stronger effect = higher value; in the data active means fluorescence intensity above about 16000; inconclusive means no clear call, values can overlap the other calls
# BoNT-A LC inh2 – BoNT A light chain protease inhibition | multiplex microsphere protease substrate cleavage, flow cytometry | inhibition, % at 10 µM | 360,000 compounds, 0.17% hits; further: plate controls were buffer without enzyme for full effect and enzyme alone for no effect
# MazEF act – increases E. coli MazEF RNase cleavage of RNA; P0AE70; FAM/BHQ RNA-DNA oligo cleavage fluorescence, 5 h; activation, % at 20 µM; 350,000 compounds, 0.32% hits; in the data active means activation above about 50%
# Anthrax LF inh2 – blocks Bacillus anthracis lethal factor protease | P15917 | multiplex microsphere protease cleavage assay, LF | inhibition, % at 10 µM | 360,000 compounds, 0.12% hits | AID 588501; further: plate controls were buffer without enzyme for full effect and enzyme alone for no effect
# The depositor's hits bear a star; u = inconclusive; x = no result given. Sampled rows, rich in hits. Any-hit rate of the full collection: about 3.7%. Unless noted, no stated cut-off is given here; in the data, active means inhibition above about 30%; inconclusive means no clear call, values can overlap the other calls; inactive means below that.
SMILES,BoNT F protease,Bead autofluor,BoNT-A LC inh2,MazEF act,Anthrax LF inh2
C=CC(C)Sc1nc2c(c(=O)n(C)c(=O)n2C)n1Cc1ccccc1Cl (stereo unspecified),-9,5514,0,3,-9
CCOC(=O)C1=C(COC(=O)CCCOc2ccccc2)NC(=O)NC1C (stereo unspecified),5,5676,1,4,0
CC(=O)c1ccc(N2CCN(CC(=O)N(C3CC3)C3CCS(=O)(=O)C3)CC2)c(F)c1 (stereo unspecified),5,4111,-1,10,-3
CCOC(=O)c1cn(CC)c2ccc(S(=O)(=O)N3CC(C)CC(C)C3)cc2c1=O (stereo unspecified),-1,16593*,-1,4,1
O=C(CSc1nnc2scc(-c3ccccc3)n12)NCC1CCCO1 (stereo unspecified),-4,21160*,-2,5,1
CN(C)CCOc1nc(-c2ccccc2)nc2c1oc1ccccc12,7,3195,1,3,5
CC(=O)NCC1COc2ccccc2O1 (stereo unspecified),-5,4827,0,4,-7
O=C(Nc1ccc2oc(-c3ccccc3)nc2c1)c1cc(-n2cnnc2)ccc1Cl,-10,4432,0,54*,-8
Cc1cc(C(=O)Nc2sc3c(c2C#N)CCCC3)no1,0,9715,0,-3,-1
O=C1N(Cc2cccc(Cl)c2)C[C@@H]2C[C@@H](c3cccc4cccnc34)N3CCC[C@@]123,1,24208*,2,-3,-10
N#Cc1c(NC(=O)CSC2=NCCS2)sc2c1CCCC2,-3,16243*,0,-7,-1
CCNCCOC(c1ccccc1)c1ccccc1,2,18751*,u,1,-12
Cc1[nH]c2ccc(C(=O)OC(C)C(=O)NC3(C#N)CCCCC3)cc2c1C (stereo unspecified),7,4918,3,4,-2
COc1ccccc1-c1nn2c(-c3ccco3)nnc2s1,4,21284*,3,-7,2
CCn1cc([N+](=O)[O-])c(C(=O)Nc2ccn(Cc3ccccc3F)n2)n1,-1,23949*,-1,9,-1
O=C(NCCCn1cccn1)c1cc(COc2ccccc2)on1,-6,4153,0,3,-10
Cc1[nH]c2ccccc2c1/C=N/NC(=O)c1cccc(S(=O)(=O)Nc2ccccc2Cl)c1,-3,13351,35*,7,15
COc1ccc(OC)c(/C=C2\SC(=S)N(Cc3cccnc3)C2=O)c1,13,3135,42*,-392,21
C/C(=N/NS(=O)(=O)c1ccccc1)c1c[nH]c2ccccc12,-6,4092,2,23,-1
Cc1occc1C(=O)NCCCCc1ccccc1,-18,5138,-1,2,-1
COc1cccc(C(=O)NCCS(=O)(=O)N2CCCC(C)C2)c1 (stereo unspecified),2,3538,0,-3,-10
CC(=O)c1cccc(N(CC(=O)Nc2ccccc2F)S(C)(=O)=O)c1,-9,3820,-2,-16,-10
O=C(NCC1CCCC(CNC(=O)N2CCc3ccccc32)C1)N1CCc2ccccc21 (stereo unspecified),-1,21215*,0,1,-4
Cc1ccc(SCC(=O)NNC(=O)C2CCCCC2)cc1,-1,20856*,u,-3,-3
COC(=O)c1sc2nc(SCc3cccc(F)c3)n(N)c(=O)c2c1C,-2,9241,-1,133*,0
SMILES,BoNT F protease,Bead autofluor,BoNT-A LC inh2,MazEF act,Anthrax LF inh2
NC(=Nc1nc(-c2ccccn2)cc2ccccc12)c1ccccn1,-2,3630,0,17,1
O=C(N/N=C/C(Br)=C\c1ccccc1)c1n[nH]c2c1CCC2,-7,25111*,-5,4,-3
CC(c1nc2ccccc2c(=O)[nH]1)N1CCN(S(=O)(=O)c2ccc(F)c(Cl)c2)CC1 (stereo unspecified),-6,3915,0,4,-5
CC(NC(=O)C12CC3CC(CC(O)(C3)C1)C2)c1ccccc1 (stereo unspecified),4,5577,0,-9,-4
COC(=O)c1cc(OC)c(OC)cc1NC(=O)Nc1ccccc1OC,-1,23051*,1,8,-2
COC(=O)c1ccc(NC(=O)c2ccc(CN3CCOCC3)cc2)cc1,2,16430*,0,4,0
CCOC(=O)C(Sc1nnc(-c2ccncc2)o1)C(C)=O (stereo unspecified),-4,16214*,0,0,-2
CCc1ccc(/C=N/NC(=O)Cc2ccc(OC)c(OC)c2)s1,-9,6352,-1,9,2
